From ChEMBL document CHEMBL3988442, “University of Dundee, Small-Polar-MMV Screening Library” (2021)
Among all 53,000 compounds or so, about 900 (1.7%) showed an effect of 50% or more. Many of the other results were omitted from the sample, so strong results are more common in it than they were.

The compounds below were run on Mycobacterium tuberculosis (assay: Cornell - Phenotypic assay to identify agents that inhibit growth of Mycobacterium tuberculosis). Conditions: 10 mM as filed; unlikely as a test dose.
Assay type: functional
Set-up: scale not given: direction of the effect not stated beside the values
For `O=C(c1ccc[nH]1)N1CCOCC2(C1)CN(c1ccccc1)C(=O)CO2` (centres undefined), the “Percent Effect” value was 34.74%. For `CC(C)c1nc(-c2cc(C(=O)N3CCN(C)CC3)c3ccccn23)cs1.O=C(O)C(F)(F)F`, the “Percent Effect” value was -33.65%. For `Cc1ccc(Cl)cc1N1CCN(CC(=O)NCc2ccco2)CC1`, the “Percent Effect” value was 15.76%. In the case of `O=C(NCC(O)c1ccoc1)Nc1cccs1` (centres undefined), the “Percent Effect” value was 104.6%. For `CCOc1ccc(NC(=O)Cn2cc(I)cn2)cc1`, the “Percent Effect” value was 8.752%. `COc1cccc(CN2CCC(CO)(Cc3ccc(Cl)cc3)CC2)c1O` was tested, and the “Percent Effect” value was 91.19%. In the case of `COc1ccc(-c2nc(CN3CC(n4nc(C)cc4C)C3)no2)cc1`, the “Percent Effect” value was 46.41%. In the case of `COc1ccc(C)cc1NC(=O)Nc1cnc(O)nc1O`, the “Percent Effect” value was 28.36%. `Cc1cc2c(=O)n3c(nc2s1)CCN(Cc1cnn(C)c1C)CC3.Cl` was tested, and the “Percent Effect” value was -41.11%. With `CC(C)O[C@@H]1CC[C@H]2[C@H]1OCCN2C(=O)c1nn(C)c2ccccc12` the “Percent Effect” value was 4.286%. In the case of `O=C(Cc1ccn[nH]1)Nc1cncc(Br)c1O`, the “Percent Effect” value was 104.6%. In the case of `O=C(c1cncs1)N1CCC(c2cnccn2)CC1`, the “Percent Effect” value was 7.442%. `CNc1cccc(C2CN(C(=O)CNS(C)(=O)=O)CCO2)n1` (centres undefined) was tested, and the “Percent Effect” value was -23.18%. With `Cc1cc(C)nc(N2CCC(Cn3cc(C(=O)N(C)C)cn3)CC2)n1` the “Percent Effect” value was 9.732%. `O=C(CC1CCCC1)N1CCC(c2noc(-c3ccccn3)n2)CC1` was tested, and the “Percent Effect” value was 12.79%. `Cc1ccccc1OCCCNC(=O)C1(C)CC(=O)N2C=CC=CC2=N1` (centres undefined) was tested, and the “Percent Effect” value was 54.27%. In the case of `c1ccc(CN2CCC(c3nccnc3-n3ccnc3)CC2)cc1`, the “Percent Effect” value was -13.47%. `CC(C)c1ccc(CN[C@@H]2COC[C@H]2c2ccc(F)cc2)cc1` was tested, and the “Percent Effect” value was 38.02%. `COc1cccc(CNC(=O)CN2CCCC(Cn3cncn3)C2)c1` (centres undefined) was tested, and the “Percent Effect” value was -43.6%. With `Cc1ccc(CNCc2cccc(NC(=O)CCN3CCOCC3)c2)s1` the “Percent Effect” value was 14.02%. `Cc1cc(C)n(CC2CN(CC(=O)NC3CCCC3)CCO2)n1` (centres undefined) was tested, and the “Percent Effect” value was -7.412%. With `Cc1cnn(CC2CCCN2Cc2nc3ccccc3n2C)c1` (centres undefined) the “Percent Effect” value was 81.85%. In the case of `N#Cc1ncn(CC(=O)Cc2c(F)cccc2Cl)n1`, the “Percent Effect” value was 41.98%. With `O=C(NCC1CCOC1)c1csc(-c2ccc(F)cc2)n1` (centres undefined) the “Percent Effect” value was -10.74%. For `CN(C(=O)Cc1cccs1)C1CCN(c2ccccn2)CC1`, the “Percent Effect” value was -44.78%. In the case of `COc1ccc(CN(C)C(=O)CCC(=O)c2cccs2)c(OC)c1OC`, the “Percent Effect” value was 32.22%. With `Cc1cc(C)nc(C2CCCN2C(=O)c2cnccn2)n1` (centres undefined) the “Percent Effect” value was -1.129%. In the case of `CC(C)n1ccc(-c2cc(C(=O)N3CCN(C)CC3)c3ccccn23)n1.O=C(O)C(F)(F)F`, the “Percent Effect” value was -46.58%. In the case of `O=C1CC[C@@H](CN(Cc2ccncc2)Cc2nc(-c3cccs3)no2)N1`, the “Percent Effect” value was -23.52%. In the case of `CC(=O)N1CC2(CCNCC2)c2cc(Cl)ccc21.Cl`, the “Percent Effect” value was 63.2%. For `O=C(N1CCOCC1)N1C[C@H]2CN(Cc3nccs3)C[C@H]2C1.O=C(O)C(F)(F)F`, the “Percent Effect” value was 17.29%. For `O=C1CC(c2ccsc2)c2sc(C(=O)O)c(-c3ccccc3)c2N1` (centres undefined), the “Percent Effect” value was -23.75%. `COc1nccnc1-c1cccc(-c2ccn(CC3COCCO3)n2)c1` (centres undefined) was tested, and the “Percent Effect” value was 14.38%. With `O=C(c1csc(-c2cnccn2)n1)N1CCCC1Cn1cccn1` (centres undefined) the “Percent Effect” value was -12.16%. For `Cc1ccc(Oc2cc(CN)ccn2)cc1C.Cl`, the “Percent Effect” value was -26.7%. In the case of `CS(=O)(=O)N1CCOCC12CCN(Cc1ccc(F)cc1)CC2.O=C(O)C(F)(F)F`, the “Percent Effect” value was 10.73%. `CCCc1cc(=O)n(CC(=O)NC(C)C)c(-n2nc(C)cc2C)n1` was tested, and the “Percent Effect” value was 19.53%. For `CCOc1ncccc1CNCc1c(C)nn(C)c1N(C)C`, the “Percent Effect” value was -13.13%. `CN(C)c1cc2c(nn1)CCN(C(=O)C1Cc3ccccc3S1)C2` (centres undefined) was tested, and the “Percent Effect” value was 54.31%. With `Cc1csc(C(Cc2ccsc2)NC(=O)c2cc(=O)n(C)c(=O)n2C)n1` (centres undefined) the “Percent Effect” value was -13.69%. With `CC(C)CCc1n[nH]c(C(=O)O)c1Br` the “Percent Effect” value was 50.18%. In the case of `Cc1ccc(-c2cc(CS(=O)(=O)NC3CCCNC3=O)on2)cc1` (centres undefined), the “Percent Effect” value was -20.71%. With `CNC(=O)[C@@H]1CN(C(=O)C(C)C)C[C@H]1c1ccnc(N2CCCC2)n1.Cl` the “Percent Effect” value was 37.07%. In the case of `CCC(C)N(C)C(=O)Nc1ccc(N2CCSCC2)cc1C` (centres undefined), the “Percent Effect” value was 109%. `Cc1cccc(-c2nc(CN3CC(n4nc(C)cc4C)C3)no2)c1` was tested, and the “Percent Effect” value was 18.28%. For `COCCC(=O)N(CCC#N)c1ccc2c(c1)OCCO2`, the “Percent Effect” value was 0.8387%. `FC(F)c1nnc2ccc(N3CCC4(CCCCC4)C3)nn12` was tested, and the “Percent Effect” value was 52.01%. In the case of `CC(C)Nc1nc(N2CCCC2)nc2c1CN(c1ncc(F)cn1)CC2`, the “Percent Effect” value was 82.11%. With `O=C(Cc1ccccc1)NCc1ncc(-c2ccccc2C(=O)O)cn1` the “Percent Effect” value was 23.42%.
